AC50 and outcome data for 31 compounds are collected here from PubChem BioAssay (EPA / NIEHS).

The structures appear in SMILES notation. Active and inactive are the calls of the source. Rule for the calls: active = hit-call score of the fitted dose curve at least 0.9, where 1 is the maximum; inactive = score below 0.9.

In general, AC50 refers to the concentration giving half of the maximal activity seen.

Read-out in one test: Fatty Acid-Binding Protein 1 (FABP1), FABP1 (gene 2168)
The test is described as follows: LTEA_HepaRG_FABP1: Life Technologies and Expression Analysis (LTEA) Assay for Fatty Acid-Binding Protein 1 (FABP1) using HepaRG (AID 2283494). The following applies: mRNA level, 48 h; actives raise or lower the signal. The gist of the method: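 FABP1 expression by TaqMan qRT-PCR, normalised to three housekeeping genes, in HepaRG cells after 48 h chemical treatment. Eight-point half-log series topping at 100 uM in 0.5% DMSO, duplicates; gain or loss fitted relative to vehicle.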
Regarding `CC(C)(C)c1cc(C(C)(C)C)c(O)c(C(C)(C)C)c1`, the AC50 is 14.1 µM (active).

Turning to `Cc1cc(C)c(O)c(C)c1`, the outcome was inactive.

For the compound `CCCCC(CC)COC(=O)CCCCC(=O)OCc1ccccc1` (configuration not stated), the result was inactive.

On to `c1ccc2c(c1)ccc1ccccc12`, for which the outcome was inactive.

For the compound `CCCCCCCCOC(=O)CCCCCCCCC(=O)OCCCCCCCC`, the compound was classed as inactive.

Turning to `CC(C)(C)c1ccc(O)c(C(C)(C)C)c1`, the compound was called inactive.

As for `O=C(OCCOCCOC(=O)c1ccccc1)c1ccccc1`, the call was inactive.

Regarding `CCCOc1sc(C(=O)N2CCC(c3cc(CN)ccc3F)CC2)c(C)c1Br`, the compound was called inactive.

For `CCc1nn(C2CCCCC2)c2cc(C3(C#N)CCC(C(=O)O)CC3)ccc12` (configuration not stated), the AC50 is 88.2 µM (active).

Take `COCC(C)OCC(C)O` (configuration not stated): the outcome was inactive.

For the compound `CC(C)(C)CC(C)(C)c1ccc(O)c(-n2nc3ccccc3n2)c1`, the AC50 was 50 µM (active).

Turning to `CC(O)CO` (configuration not stated), the call was inactive.

Regarding `COc1ccc([N+](=O)[O-])cc1N`, the result was inactive.

As to `CCCCCCCCCCCCN1CCCC1=O`, the result was inactive.

For `OCCC(F)(F)C(F)(F)C(F)(F)C(F)(F)C(F)(F)C(F)(F)F`, the compound was classed as inactive.

For the compound `CCCCCCCCCCCCc1ccccc1S(=O)(=O)O`, the AC50 is 66.4 µM (active).

For `OCCC(F)(F)C(F)(F)C(F)(F)C(F)(F)C(F)(F)C(F)(F)C(F)(F)C(F)(F)F`, the compound was classed as inactive.

In the case of `CCCCOCCO`, the result was inactive.

Consider `CCCCCCCCCCCCCCCS(=O)(=O)Oc1ccccc1`, for which the compound was called inactive.

Turning to `CC(C)(C)c1cccc(C(C)(C)C)c1O`, the call was inactive.

On to `CCC(=C(c1ccc(O)cc1)c1ccc(OCCN(C)C)cc1)c1ccccc1`, for which the result was inactive.

`CC(C)CCCCCCOC(=O)CCCCC(=O)OCCCCCCC(C)C`: the compound was called inactive.

Regarding `CN1CCN(c2ccccc2/C=C2\SCCN(c3ccc(Cl)c(Cl)c3)C2=O)CC1`, the AC50 was 50 µM (active).

With `O=C(O)Cc1cc(I)c(Oc2cc(I)c(O)c(I)c2)c(I)c1`, the concentration at half-maximal activity (AC50) was 62 µM (active).

Regarding `CC(=O)CC(C)(C)O`, the compound was called inactive.

As to `CCN(CC)CCNc1ccc(CNC=O)c2sc3ccc(OC)cc3c(=O)c12`, the AC50 was 21.5 µM (active).

Consider `OC1CCC(C2CCCCC2)CC1` (configuration not stated), for which the result was inactive.

Take `O=c1c(-c2ccc(O)cc2)coc2cc(O)ccc12`: the compound was called inactive.

Regarding `CN(C)C=O`, the outcome was inactive.

On to `NC(=O)N(O)[C@@H]1C=C[C@H](Oc2cccc(Oc3ccc(F)cc3)c2)C1`, for which the concentration at half-maximal activity (AC50) is 74.2 µM (active).

Consider `CC[C@H](C)[C@@H](C(=O)O)n1sc2ccccc2c1=O`, for which the compound was called inactive.

Read-out in the next test: Cytochrome P450 4A22 (Homo sapiens) (UniProt Q5TCH4)
The test is described as follows: LTEA_HepaRG_CYP4A22: Life Technologies and Expression Analysis (LTEA) Assay for Cytochrome P450 4A22 (CYP4A22) using HepaRG (AID 2283495). The following applies: mRNA level, 48 h; actives raise or lower the signal. The procedure, abridged: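 HepaRG, 48 h post-plating -> serum-free induction medium; dosed 48 h, duplicate, 8 conc. (100 uM top, half-log), 0.5% DMSO. Readout: CYP4A22 mRNA by qRT-PCR, ACTB/GAPDH/POLR2A normalization; gain/loss fit relative to DMSO.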
On to `CC(C)(C)c1cc(C(C)(C)C)c(O)c(C(C)(C)C)c1`, for which the result was inactive.

On to `CCCCC(CC)COC(=O)CCCCC(=O)OCc1ccccc1` (configuration not stated), for which the compound was classed as inactive.

`c1ccc2c(c1)ccc1ccccc12`: the compound was called inactive.

As for `CC(C)(C)c1ccc(O)c(C(C)(C)C)c1`, the compound was classed as inactive.

For `O=C(OCCOCCOC(=O)c1ccccc1)c1ccccc1`, the result was inactive.

Consider `CCCOc1sc(C(=O)N2CCC(c3cc(CN)ccc3F)CC2)c(C)c1Br`, for which the outcome was inactive.

Consider `CCc1nn(C2CCCCC2)c2cc(C3(C#N)CCC(C(=O)O)CC3)ccc12` (configuration not stated), for which the AC50 was 56.7 µM (active).

As to `CC(C)(C)CC(C)(C)c1ccc(O)c(-n2nc3ccccc3n2)c1`, the AC50 was 50 µM (active).

`CC(O)CO` (configuration not stated): the outcome was inactive.

With `COc1ccc([N+](=O)[O-])cc1N`, the call was inactive.

For the compound `CCCCCCCCCCCCN1CCCC1=O`, the compound was classed as inactive.

Regarding `OCCC(F)(F)C(F)(F)C(F)(F)C(F)(F)C(F)(F)C(F)(F)F`, the call was inactive.

Regarding `CCCCCCCCCCCCc1ccccc1S(=O)(=O)O`, the concentration at half-maximal activity (AC50) was 79.6 µM (active).

As to `CCCCCCCCCCCCCCCS(=O)(=O)Oc1ccccc1`, the call was inactive.

In the case of `O=C(O)Cc1cc(I)c(Oc2cc(I)c(O)c(I)c2)c(I)c1`, the AC50 is 54.5 µM (active).

As to `OC1CCC(C2CCCCC2)CC1` (configuration not stated), the compound was classed as inactive.

In the case of `O=c1c(-c2ccc(O)cc2)coc2cc(O)ccc12`, the result was inactive.

`CN(C)C=O`: the outcome was inactive.

Take `NC(=O)N(O)[C@@H]1C=C[C@H](Oc2cccc(Oc3ccc(F)cc3)c2)C1`: the half-maximal activity concentration (AC50) was 25.6 µM (active).

With `CC[C@H](C)[C@@H](C(=O)O)n1sc2ccccc2c1=O`, the compound was called inactive.

Read-out in the next test: Cytochrome P450 7A1 (Homo sapiens) (UniProt P22680)
The test is described as follows: LTEA_HepaRG_CYP7A1: Life Technologies and Expression Analysis (LTEA) Assay for Cytochrome P450 7A1 (CYP7A1) using HepaRG (AID 2283496). As to conditions: mRNA level, 48 h; actives raise or lower the signal. The gist of the method:
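Using 0.5% DMSO as vehicle and baseline, chemicals were tested in duplicate over an 8-point range from 100 uM on HepaRG cells for 48 h; qRT-PCR signals were normalised to ACTB, GAPDH and POLR2A.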
Consider `CC(C)(C)c1cc(C(C)(C)C)c(O)c(C(C)(C)C)c1`, for which the half-maximal activity concentration (AC50) was 16.6 µM (active).

Consider `Cc1cc(C)c(O)c(C)c1`, for which the result was inactive.

For `CCCCC(CC)COC(=O)CCCCC(=O)OCc1ccccc1` (configuration not stated), the compound was classed as inactive.

As for `c1ccc2c(c1)ccc1ccccc12`, the compound was classed as inactive.

In the case of `CCCCCCCCOC(=O)CCCCCCCCC(=O)OCCCCCCCC`, the result was inactive.

In the case of `CC(C)(C)c1ccc(O)c(C(C)(C)C)c1`, the outcome was inactive.

`O=C(OCCOCCOC(=O)c1ccccc1)c1ccccc1`: the compound was called inactive.

On to `CCCOc1sc(C(=O)N2CCC(c3cc(CN)ccc3F)CC2)c(C)c1Br`, for which the result was inactive.

In the case of `CCc1nn(C2CCCCC2)c2cc(C3(C#N)CCC(C(=O)O)CC3)ccc12` (configuration not stated), the AC50 is 63.3 µM (active).

As for `COCC(C)OCC(C)O` (configuration not stated), the compound was called inactive.

`CC(C)(C)CC(C)(C)c1ccc(O)c(-n2nc3ccccc3n2)c1`: the AC50 is 50 µM (active).

Consider `CC(O)CO` (configuration not stated), for which the compound was classed as inactive.

`COc1ccc([N+](=O)[O-])cc1N`: the outcome was inactive.

`CCCCCCCCCCCCN1CCCC1=O`: the compound was classed as inactive.

In the case of `OCCC(F)(F)C(F)(F)C(F)(F)C(F)(F)C(F)(F)C(F)(F)F`, the outcome was inactive.

For `CCCCCCCCCCCCc1ccccc1S(=O)(=O)O`, the concentration at half-maximal activity (AC50) was 93.7 µM (active).

Consider `OCCC(F)(F)C(F)(F)C(F)(F)C(F)(F)C(F)(F)C(F)(F)C(F)(F)C(F)(F)F`, for which the compound was called inactive.

`CCCCOCCO`: the compound was classed as inactive.

`CCCCCCCCCCCCCCCS(=O)(=O)Oc1ccccc1`: the compound was classed as inactive.

Take `CC(C)(C)c1cccc(C(C)(C)C)c1O`: the result was inactive.

As for `CCC(=C(c1ccc(O)cc1)c1ccc(OCCN(C)C)cc1)c1ccccc1`, the outcome was inactive.

With `CC(C)CCCCCCOC(=O)CCCCC(=O)OCCCCCCC(C)C`, the compound was classed as inactive.

As for `CN1CCN(c2ccccc2/C=C2\SCCN(c3ccc(Cl)c(Cl)c3)C2=O)CC1`, the AC50 was 93.9 µM (active).

As for `O=C(O)Cc1cc(I)c(Oc2cc(I)c(O)c(I)c2)c(I)c1`, the AC50 was 48.2 µM (active).

For the compound `CC(=O)CC(C)(C)O`, the compound was called inactive.

As to `CCN(CC)CCNc1ccc(CNC=O)c2sc3ccc(OC)cc3c(=O)c12`, the AC50 is 21.7 µM (active).

Take `OC1CCC(C2CCCCC2)CC1` (configuration not stated): the outcome was inactive.

For `O=c1c(-c2ccc(O)cc2)coc2cc(O)ccc12`, the call was inactive.

In the case of `CN(C)C=O`, the compound was classed as inactive.

In the case of `NC(=O)N(O)[C@@H]1C=C[C@H](Oc2cccc(Oc3ccc(F)cc3)c2)C1`, the AC50 is 74.2 µM (active).

Regarding `CC[C@H](C)[C@@H](C(=O)O)n1sc2ccccc2c1=O`, the call was inactive.
